# This is one part of a sample in which hits are shown more often than they occur.
# PTAP TSG101 blk = blocks PTAP/TSG101 interaction to inhibit HIV-1 budding | Q99816 | Potency, µM (titrated, usually from 115 µM), for the others: at the highest dose activity change, negative = inhibition, most hits filed as inhibitors | 340,000 tested, under 10 active | Fluorescence polarization, FITC-PTAP peptide / Tsg101 binding | AID 493005; active means well fitted inhibition curve with a large enough effect in the main read-out, with a control signal flat, not every such curve was filed as active; inconclusive means small, poorly fitted or top-dose-only effect, or effect the other way, or a change in a side signal; inactive means no such curve, though single readings can be large or run the other way; further: potency means the concentration at half of the fitted maximal effect; % of control where 0% means no effect
#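 Steps: Tsg101 binding domain dispensed (10 uM final), compounds pinned in DMSO, FITC-labeled PTAP-motif peptide added (50 nM final); after 20 min binding at room temperature, polarization measured.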
# B2AR arrestin = beta2AR (human) beta-arrestin recruitment activity; 330,000 compounds, 0.02% hits; AID 492947; P07550; beta-arrestin recruitment to beta2AR, cell-based reporter; Potency, µM (top dose mostly 46.1 µM), inactives show at the top dose activation, actives largely listed as activators; active means well fitted activation curve with a large enough effect; inconclusive means small, poorly fitted or top-dose-only effect;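 further: potency means the concentration at half of the fitted maximal effect; 0% = DMSO controls and full agonism = EC100 isoproterenol or metaproterenol; nearly all actives have a fitted effect of over 65% in size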
# CXXC DNA block = blocks binding of human MLL CXXC domain to DNA | MLL-CXXC / FITC-HOXA9 DNA fluorescence polarization | Potency, µM (series often up to 115 µM), for the others: at the highest dose activity change, negative = inhibition, usual class: inhibitors | 290,000 compounds, 0.037% hits | AID 2662; active means well fitted inhibition curve with a large enough effect in the polarisation, with a control signal flat, not every such curve was filed as active; inconclusive means small, poorly fitted or top-dose-only effect, or effect the other way, or a change in a side signal; inactive means no such curve, though single readings can be large or run the other way; the % refers to the polarisation; further: potency means the concentration at half of the fitted maximal effect
# Target sequence (Q03164 whole entry, looked up, the tested form may be a part): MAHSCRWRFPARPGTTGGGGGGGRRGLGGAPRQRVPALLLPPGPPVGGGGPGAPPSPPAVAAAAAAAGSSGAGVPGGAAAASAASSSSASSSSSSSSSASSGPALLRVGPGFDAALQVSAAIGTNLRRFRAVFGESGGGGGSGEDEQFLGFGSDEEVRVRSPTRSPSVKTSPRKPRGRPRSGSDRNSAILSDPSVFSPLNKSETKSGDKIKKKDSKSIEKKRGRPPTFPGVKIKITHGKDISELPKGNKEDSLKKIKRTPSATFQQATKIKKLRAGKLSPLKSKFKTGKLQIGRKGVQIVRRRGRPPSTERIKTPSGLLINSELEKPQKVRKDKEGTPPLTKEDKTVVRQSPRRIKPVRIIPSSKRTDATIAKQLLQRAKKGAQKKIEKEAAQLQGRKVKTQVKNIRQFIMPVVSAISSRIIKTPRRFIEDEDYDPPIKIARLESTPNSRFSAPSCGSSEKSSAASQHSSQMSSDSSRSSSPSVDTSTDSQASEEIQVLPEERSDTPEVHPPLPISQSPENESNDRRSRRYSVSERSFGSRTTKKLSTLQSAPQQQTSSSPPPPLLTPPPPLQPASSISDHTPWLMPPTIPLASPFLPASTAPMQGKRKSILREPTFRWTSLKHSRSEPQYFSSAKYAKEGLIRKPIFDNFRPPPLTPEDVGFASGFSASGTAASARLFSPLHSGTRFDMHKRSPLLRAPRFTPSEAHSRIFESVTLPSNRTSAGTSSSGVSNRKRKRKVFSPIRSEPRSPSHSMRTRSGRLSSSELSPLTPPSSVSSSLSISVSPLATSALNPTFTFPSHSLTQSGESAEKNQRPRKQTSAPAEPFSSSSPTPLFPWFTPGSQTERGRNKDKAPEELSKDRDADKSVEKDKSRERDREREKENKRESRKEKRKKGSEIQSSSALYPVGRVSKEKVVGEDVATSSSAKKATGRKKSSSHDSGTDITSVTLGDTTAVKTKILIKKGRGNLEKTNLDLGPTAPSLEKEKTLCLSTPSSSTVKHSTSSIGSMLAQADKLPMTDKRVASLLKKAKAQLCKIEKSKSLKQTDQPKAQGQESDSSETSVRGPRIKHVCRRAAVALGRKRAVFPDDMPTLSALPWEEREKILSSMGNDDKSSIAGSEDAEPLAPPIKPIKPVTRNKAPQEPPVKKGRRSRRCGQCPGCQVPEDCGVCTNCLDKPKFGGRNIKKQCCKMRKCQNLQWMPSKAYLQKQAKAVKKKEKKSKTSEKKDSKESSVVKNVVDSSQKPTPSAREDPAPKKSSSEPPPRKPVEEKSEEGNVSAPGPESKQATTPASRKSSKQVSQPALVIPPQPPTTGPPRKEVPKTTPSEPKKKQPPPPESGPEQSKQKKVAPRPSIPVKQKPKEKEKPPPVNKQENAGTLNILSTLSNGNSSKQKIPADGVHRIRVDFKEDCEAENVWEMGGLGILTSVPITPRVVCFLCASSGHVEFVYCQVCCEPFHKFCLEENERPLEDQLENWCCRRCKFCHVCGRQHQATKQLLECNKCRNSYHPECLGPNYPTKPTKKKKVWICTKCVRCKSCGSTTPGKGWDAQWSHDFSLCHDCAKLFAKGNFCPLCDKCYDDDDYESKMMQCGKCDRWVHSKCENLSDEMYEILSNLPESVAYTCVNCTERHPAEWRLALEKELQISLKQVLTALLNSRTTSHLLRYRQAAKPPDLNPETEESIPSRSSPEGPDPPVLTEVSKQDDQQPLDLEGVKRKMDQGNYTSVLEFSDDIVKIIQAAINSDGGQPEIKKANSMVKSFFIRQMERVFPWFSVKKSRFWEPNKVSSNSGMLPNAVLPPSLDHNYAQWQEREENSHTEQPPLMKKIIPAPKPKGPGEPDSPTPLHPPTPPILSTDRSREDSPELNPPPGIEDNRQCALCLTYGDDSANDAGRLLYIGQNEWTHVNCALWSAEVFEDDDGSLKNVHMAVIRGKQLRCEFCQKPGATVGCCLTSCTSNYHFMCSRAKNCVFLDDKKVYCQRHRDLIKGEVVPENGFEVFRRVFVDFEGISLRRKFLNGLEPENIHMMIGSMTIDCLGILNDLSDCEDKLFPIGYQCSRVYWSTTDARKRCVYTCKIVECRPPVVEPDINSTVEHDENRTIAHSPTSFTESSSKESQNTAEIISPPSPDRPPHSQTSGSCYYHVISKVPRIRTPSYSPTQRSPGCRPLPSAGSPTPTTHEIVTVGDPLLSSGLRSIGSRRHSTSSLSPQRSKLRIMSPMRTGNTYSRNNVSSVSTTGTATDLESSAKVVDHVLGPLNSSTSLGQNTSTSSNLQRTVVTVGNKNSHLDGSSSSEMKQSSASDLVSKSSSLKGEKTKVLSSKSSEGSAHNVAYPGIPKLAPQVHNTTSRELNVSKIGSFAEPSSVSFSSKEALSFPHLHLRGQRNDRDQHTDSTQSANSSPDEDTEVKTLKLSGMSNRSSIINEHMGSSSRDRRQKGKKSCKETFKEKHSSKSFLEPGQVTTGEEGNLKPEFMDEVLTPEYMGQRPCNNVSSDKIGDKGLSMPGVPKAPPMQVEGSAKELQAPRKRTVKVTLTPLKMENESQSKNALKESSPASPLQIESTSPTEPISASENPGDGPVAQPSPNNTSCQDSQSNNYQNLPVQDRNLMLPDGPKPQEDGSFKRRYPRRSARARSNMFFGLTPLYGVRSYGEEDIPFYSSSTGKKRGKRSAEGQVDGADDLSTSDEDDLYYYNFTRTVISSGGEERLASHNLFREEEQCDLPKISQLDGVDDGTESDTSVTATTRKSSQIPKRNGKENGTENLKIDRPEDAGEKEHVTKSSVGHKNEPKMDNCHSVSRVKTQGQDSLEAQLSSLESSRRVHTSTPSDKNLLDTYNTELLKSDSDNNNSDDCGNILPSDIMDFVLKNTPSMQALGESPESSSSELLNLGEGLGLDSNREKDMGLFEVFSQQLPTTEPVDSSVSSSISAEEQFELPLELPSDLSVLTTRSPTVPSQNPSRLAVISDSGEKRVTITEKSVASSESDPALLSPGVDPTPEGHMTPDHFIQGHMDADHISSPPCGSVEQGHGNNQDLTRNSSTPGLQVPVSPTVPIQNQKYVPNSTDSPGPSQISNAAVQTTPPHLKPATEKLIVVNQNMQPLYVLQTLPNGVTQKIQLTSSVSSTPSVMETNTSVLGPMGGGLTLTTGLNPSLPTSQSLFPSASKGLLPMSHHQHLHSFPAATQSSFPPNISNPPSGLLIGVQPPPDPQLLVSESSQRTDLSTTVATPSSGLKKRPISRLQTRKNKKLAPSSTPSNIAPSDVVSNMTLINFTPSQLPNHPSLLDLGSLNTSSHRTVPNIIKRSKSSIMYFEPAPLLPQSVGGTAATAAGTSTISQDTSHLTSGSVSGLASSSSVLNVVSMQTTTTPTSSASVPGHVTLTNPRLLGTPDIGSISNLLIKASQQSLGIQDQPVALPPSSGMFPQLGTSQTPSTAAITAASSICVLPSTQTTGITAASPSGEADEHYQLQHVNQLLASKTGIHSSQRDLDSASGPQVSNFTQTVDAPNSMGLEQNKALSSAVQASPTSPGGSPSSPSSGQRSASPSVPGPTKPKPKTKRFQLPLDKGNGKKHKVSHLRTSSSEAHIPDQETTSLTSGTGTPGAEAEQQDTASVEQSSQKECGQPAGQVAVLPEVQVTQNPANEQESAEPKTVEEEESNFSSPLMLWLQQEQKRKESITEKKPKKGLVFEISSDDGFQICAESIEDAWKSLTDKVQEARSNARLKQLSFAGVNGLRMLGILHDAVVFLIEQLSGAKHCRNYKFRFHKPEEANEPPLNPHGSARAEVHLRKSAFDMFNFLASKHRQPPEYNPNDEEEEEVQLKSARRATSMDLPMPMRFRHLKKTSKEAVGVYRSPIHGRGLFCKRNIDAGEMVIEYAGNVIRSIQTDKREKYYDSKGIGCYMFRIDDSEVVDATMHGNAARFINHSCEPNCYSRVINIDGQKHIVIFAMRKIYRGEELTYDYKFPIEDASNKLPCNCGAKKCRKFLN
#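 Fluorescence polarization: 7 uM MLL-CXXC (stock) preincubated 5 min with compounds, then 50 nM fluorescein-HOX-A9 DNA (stock) added; 30 min ambient. Buffer 50 mM Tris-HCl pH 7.5, 50 mM NaCl, 1 mM DTT, 0.05% BSA.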
# Menin-MLL FL inh = menin-MLL binding inhibition, fluorescein peptide; Fluorescence polarization, fluorescein-MLL peptide displacement from menin; FP activity change, % at 61.4 µM; 290,000 tested, under 10 active; active means well fitted curve in the direction sought with a large enough effect in the polarisation, not every such curve was filed as active; inconclusive means small, poorly fitted or top-dose-only effect, or effect the other way, or a change in a side signal; inactive means no such curve, though single readings can be large or run the other way; the % refers to the polarisation; further: % of control where 0% means no effect
# Menin-MLL TR inh = menin-MLL binding inhibition, Texas Red mutant peptide | O00255 | Menin + Texas Red MLL mutant peptide, fluorescence polarization | Potency, µM (top dose mostly 61.6 µM), for inactives: at the top dose FP activity change, negative = inhibition, actives largely listed as inhibitors | 270,000 compounds, 0.23% hits; active means well fitted inhibition curve with a large enough effect in the polarisation, with a control signal flat, not every such curve was filed as active; inconclusive means small, poorly fitted or top-dose-only effect, or effect the other way, or a change in a side signal; inactive means no such curve, though single readings can be large or run the other way; the % refers to the polarisation; further: potency means the concentration at half of the fitted maximal effect; % of control where 0% means no effect
# Chronic BCR inh = blocks chronic active B-cell receptor signaling | ABC-DLBCL IkBa-CBG/CBR reporter, luminescence ratio, 4 h | Potency, µM (top dose mostly 46.1 µM), without a hit: top-dose activity change, negative = inhibition, most hits filed as inhibitors | 340,000 compounds, 0.05% hits; active means well fitted inhibition curve with a large enough effect in the signal ratio, with a control signal flat, not every such curve was filed as active; inconclusive means small, poorly fitted or top-dose-only effect, or effect the other way, or a change in a side signal; the % refers to the signal ratio;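 further: potency means the concentration at half of the fitted maximal effect; plate controls were basal doxycycline-induced cells for no effect and cells given 10 µM MG132 for full effect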
#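 Cell line TMD8 (human ABC DLBCL), stably expressing tet-inducible CBG68-IkBa fusion and CBR; IMDM/0.5% FBS; cpd up to 46 uM; dox induction, 4 h, 37C/5% CO2; dual luminescence; green/red ratio; MG132 control.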
# An asterisk follows results filed as active; ? = inconclusive; . = no result shown; ! = not active in a repeat; [ ] = remark or other dose.
SMILES,PTAP TSG101 blk,B2AR arrestin,CXXC DNA block,Menin-MLL FL inh,Menin-MLL TR inh,Chronic BCR inh
COc1ccccc1-c1cc(C(=O)Nc2ccc(F)cc2F)no1,.,0.4%,-9.8%,4.6,11.2µM*,?
Cc1ccc(/C=C2\Oc3c(ccc(O)c3CN3CCN(CCO)CC3)C2=O)cc1,?,0.3%,?,?,30.1%,-0.2%
COc1ccc(-c2nn(CC(=O)Nc3ccc(Cl)c(Cl)c3)c(=O)c3ccccc23)cc1,3.3%,0.2%,17.2%,6.2,10µM*,6.7%
CCOC(=O)Cc1csc(NC(=O)C(C)Oc2ccc3c(C)cc(=O)oc3c2)n1 (configuration not stated),-3.4%,-0.4%,?,-1.5,-11.7%,-8.8%
O=C(Nc1ccc(F)cc1)N1CCOCC1,-5.7%,0.0%,4.5%,-3.4,-0.4%,4.6%
CCCCN(CC)CCNC(=O)c1cc2c(-c3ccc(Cl)cc3)nn(C)c2s1,-2.5%,-1.1%,-0.5%,0.7,17.8µM*,-2.2%
COc1ccc(-c2noc(CSc3nc(N)c(-c4ccccc4)c(=O)[nH]3)n2)cc1,-6.8%,0.3%,7.1%,4.7,-11.8%,16.4µM*
Cc1ccc(/C=[N+](\[O-])c2ccc(N(C)C)cc2)c2nsnc12,0.9%,-0.3%,-3.0%,?,?,10µM*
O=[N+]([O-])c1cc(F)c2cccnc2c1O,-9.6%,-0.8%,8.0%,?,?,15.8µM*
N#Cc1ccccc1NC(=O)CSC1=Nc2ccccc2C2CC=NN12 (configuration not stated),0.5%,-1.4%,3.6%,0.1,13.3%,20µM*
O=C(NNC(=O)c1cc2cc3ccccc3nc2s1)c1cccc(Cl)c1,-3.2%,-0.7%,12.1%,6.5,?,4.9%
Cn1nc(C(=O)N2CCN(c3ccc([N+](=O)[O-])cc3)CC2)c2c1-c1ccccc1S(=O)(=O)C2,0.1%,-0.2%,14.5%,0.1,25.1µM*,-3.1%
CCOc1ccccc1N=NC1C(=O)N(C(N)=S)N=C1C (configuration not stated),0.6%,1.12µM*,?,?,?,?
CCN(CC)CCNC(=O)c1cc2c(-c3ccc(Cl)cc3)nn(C)c2s1,-1.0%,0.4%,-16.1%,-1.4,-19.7%,?
Cc1ccc2c(Cl)cc(Cl)c(OCC(=O)OCC(=O)Nc3ccc(C#N)cc3)c2n1,0.1%,-0.1%,?,0.0,-10.9%,9.5%
Cc1c(Cl)cccc1NC(=S)N=Nc1c(O)n(CN2CCOCC2)c2ccccc12,-4.3%,-0.4%,-5.2%,-2.0,?,7.31µM*
O=C(O)c1cccc(N2C(=O)c3cccc4cccc(c34)C2=O)c1,-12.8%,-0.3%,-7.8%,-2.2,17.8%,0.7%
CN(C)c1ccc(NC(=O)N2CCOCC2)cc1,-4.5%,0.3%,6.3%,0.1,20µM*,?
CCCCCCNC(=O)N[C@H](C(=O)NCCC[C@H]1CN2C(=NC[C@H]2C)N1CCC(c1ccccc1)c1ccccc1)C(C)O (some centres not stated),.,2.9%,4.8%,-1.4,.,17.8µM*
CC(=O)Nc1ccc(S(=O)(=O)Oc2ccc(/C=C3\SC(N)=NC3=O)cc2)cc1,0.2%,0.1%,2.0%,-1.0,14.1µM*,?
COc1ccc(C(=O)Nc2ccccc2C(=O)N/N=C/c2cccc3ccccc23)cc1,-2.9%,-0.9%,30.6%,5.5,28.2µM*,-10.5%
CCc1cccc2c(C(=O)CSc3nncn3-c3ccc(OC)cc3)c[nH]c12,-4.8%,-0.7%,2.8%,6.3,17.9%,-0.6%
COc1cc(/C=N/NC(=O)c2ccccc2)ccc1O,-3.1%,-0.4%,-3.4%,-2.4,-4.4%,?
CCC(NC(=O)c1ccccc1NC(=O)c1ccccc1)C(=O)OC (configuration not stated),2.4%,0.3%,-0.8%,-2.5,-1.6%,?
O=C(Oc1c(CN2CCOCC2)cc(Cl)c2cccnc12)c1ccccc1F,-2.1%,5.62µM*,2.7%,-0.1,-9.0%,3.55µM*
SMILES,PTAP TSG101 blk,B2AR arrestin,CXXC DNA block,Menin-MLL FL inh,Menin-MLL TR inh,Chronic BCR inh
CCN(C(=O)c1ccc2c(c1)N(Cc1cccc(Cl)c1)C(=O)c1ccccc1S2=O)c1ccccc1 (configuration not stated),.,.,.,.,.,18.2%
CCCCNc1c(C(=O)OCC)c(C)nc2c1cnn2CC,-4.3%,.,6.8%,8.9,39.8µM*!,.
COc1ccc2nc(SCC(=O)Nc3ccc(S(=O)(=O)N4CCCC4)cc3)c(C#N)cc2c1,6.1%,-1.3%,27.6%,12.9,15.8µM*,1.4%
Cc1nc2ccc(Br)cc2c2c1CC(CBr)O2 (configuration not stated),-7.3%,3.5%,0.4%,-3.3,-2.5%,15.0%
CCCn1c(C)nc2c(N(CCN(CC)CC)CCN(CC)CC)nc(C)nc21,.,.,.,-1.7,6.7%,.
CCOC(=O)c1sc(NC(=O)CN2C(=O)c3cccc4cccc(c34)C2=O)nc1C,-4.5%,-0.3%,26.2%,-0.7,3.98µM*,-7.3%
CCSc1nnc2ccc(-c3ccc(OC)c(OC)c3)nn12,1.7%,-0.4%,-6.9%,0.4,?,7.94µM*
C=C(C)Cn1c(Sc2nnc(C)s2)nc2c1c(=O)[nH]c(=O)n2C,-7.3%,0.2%,4.6%,2.6,-1.0%[11.7 µM],-8.1%
CNC(=O)Cn1ncc2c(C)n(Cc3ccc(C)cc3)c(C)c2c1=O,-2.7%,0.1%,-2.8%,-0.9,22.2%,-0.7%
NC1=NC(=O)/C(=C/c2ccc(OCC(=O)O)cc2)S1,1.4%,0.0%,30.2%,16.9,-19.3%,0.1%
Oc1ccc(CNCc2ccc3c(c2)OCO3)c2cccnc12,.,14.4%,.,.,.,14.6µM*
N#CC1=C(N)OC2=C(CC/C2=C\c2ccccc2)C1c1ccccc1 (configuration not stated),?,?,?,-4.6,-15.4%,?
COc1cc(NCc2ccc3nc(N)nc(N)c3c2C)cc(OC)c1OC,.,.,11.7%,0.2,25.1µM*!,.
COc1ccc(-c2ccc3nnc(SCC(N)=O)n3n2)cc1,-3.7%,0.2%,2.4%,-0.5,?,10.3%
CN1CCN(C(=O)CCCOc2cc(=O)n(C)c3ccccc23)CC1,-2.6%,0.5%,2.4%,-0.3,.,25.9µM*
N#C/C(=C\c1c(Cl)cccc1Cl)c1nc2ccccc2o1,-3.2%,23.1µM*,14.0%,2.6,1.8%,-10.1%
CC(C)(C)NC(=S)NNC(=O)c1cccc(Br)c1,-5.3%,6.31µM*,-2.7%,0.9,27.2%,?
COc1ccc(-c2nn(C)c(=O)c3ccccc23)cc1NS(C)(=O)=O,-3.5%,-0.2%,?,-0.6,-4.0%,?
CCCNC(=O)Cn1c(=O)/c(=C\c2ccc(-c3ccc([N+](=O)[O-])cc3)o2)s/c1=C\C(=O)C(C)(C)C,?,-0.6%,1.5%,?,17.8µM*,?
COc1cc2c3nnc(-c4ccccc4)c-3cn(Cc3ccccc3F)c2cc1OC,?,0.0%,5.7%,?,12.6µM*,?
CC(C)c1ccc2c(c1)CCC1C(C)(CN)CCCC21C (configuration not stated),-1.2%,-0.3%,14.8%,-10.5,20µM*,-15.7%
CCCC/C(O)=C/c1nc2ccccc2[nH]c1=O,6.4%,0.5%,-0.8%,-10.8,0.1%,14.6µM*

# Source: PubChem (National Center for Advancing Translational Sciences (NCATS))
